Reference: paper PMC5540273 (PLoS ONE, 2017)

What was measured:
Conditions in all cases: concentration: 1 μM, replicates: in singlicate; n = 1
[1] = system: T1, TIE2
T1 construct: gene TEK

[2] = system: TLK1
[3] = system: TLK2
[4] = system: TNIK
[5] = system: TNK1
[6] = system: TNK2
[7] = system: TNNI3K
[8] = system: T2, TRKA
T2 construct: gene NTRK1

[9] = system: TRKB
[10] = system: T3, TRKC
T3 construct: gene NTRK3

[11] = system: TRPM6
[12] = system: TSSK1B
[13] = system: TSSK3
[14] = system: TTK
[15] = system: TXK
[16] = system: TYK2(JH1domain-catalytic)
[17] = system: TYK2(JH2domain-pseudokinase)
[18] = system: TYRO3
[19] = system: ULK1
[20] = system: ULK2
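Also: KINOMEscan kinase panel screen.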

Compound | %Inh [1] [%] | %Inh [2] [%] | %Inh [3] [%] | %Inh [4] [%] | %Inh [5] [%] | %Inh [6] [%] | %Inh [7] [%] | %Inh [8] [%] | %Inh [9] [%] | %Inh [10] [%] | %Inh [11] [%] | %Inh [12] [%] | %Inh [13] [%] | %Inh [14] [%] | %Inh [15] [%] | %Inh [16] [%] | %Inh [17] [%] | %Inh [18] [%] | %Inh [19] [%] | %Inh [20] [%]
Cn1c(=O)c(F)c(Nc2ccc(I)cc2F)c2c(=O)n(OC[C@H](O)CO)cnc21 | 9 | 0 | 0 | 0 | 29 | 0 | 4 | 0 | 0 | 0 | 0 | 0 | 0 | 15 | 23 | 0 | 0 | 2 | 0 | 0
Nc1ncnc2c1ncn2-c1cccc(F)c1 [SKF-97560] | 0 | 0 | 0 | 4 | 23 | 15 | 100 | 60 | 41 | 41 | 74 | 22 | 20 | 0 | 0 | 38 | 35 | 9 | 7 | 26
COc1ccc(Nc2nccc(N3CCC(NS(=O)(=O)c4ccc(NC(C)=O)cc4)C3)n2)cc1 (centres unmarked) [GSK1379729] | 8 | 0 | 0 | 0 | 18 | 12 | 100 | 65 | 0 | 19 | 0 | 0 | 21 | 7 | 35 | 93.8 | 0 | 23 | 26 | 0
COc1ccc(-c2cc3c(C)nc(N)nc3n([C@H]3CC[C@H](O)CC3)c2=O)cn1 | 0 | 0 | 0 | 0 | 0 | 0 | 0 | 0 | 0 | 0 | 0 | 0 | 0 | 0 | 0 | 0 | 0 | 0 | 0 | 0
Cc1nnc(-c2ccc(C)c(-c3ccc(C(=O)O)cc3)c2)o1 [GW608005] | 0 | 0 | 0 | 0 | 0 | 0 | 0 | 0 | 20 | 0 | 1 | 10 | 0 | 12 | 0 | 15 | 8 | 0 | 8 | 0
Cc1c(Cn2c(C)nn3c(=O)cc(N4CCO[C@H](C)C4)nc23)cccc1C(F)(F)F [GSK2373690] | 0 | 0 | 0 | 0 | 0 | 13 | 4 | 0 | 6 | 11 | 0 | 0 | 14 | 0 | 3 | 0 | 0 | 22 | 14 | 0
COc1cc2nccc(Nc3ccc(OCc4ccc(NC(C)=O)cc4)cc3)c2cc1OC.Cl [GW440135] | 1 | 0 | 0 | 0 | 0 | 16 | 0 | 37 | 0 | 21 | 3 | 0 | 26 | 0 | 6 | 9 | 5 | 0 | 0 | 0
Cc1nnc(-c2ccc3ncn(-c4ccc(S(C)=O)cc4)c3c2)o1 (centres unmarked) | 11 | 23 | 0 | 11 | 4 | 0 | 7 | 0 | 0 | 0 | 0 | 0 | 6 | 0 | 5 | 0 | 2 | 12 | 0 | 0
COc1cc2ncn(-c3cc(OCCCc4ccccc4)c(C(N)=O)s3)c2cc1OC [GSK205189] | 0 | 0 | 0 | 22 | 12 | 7 | 0 | 55 | 0 | 24 | 0 | 0 | 10 | 12 | 0 | 0 | 0 | 0 | 2 | 0
FC(F)(F)c1ccc(-c2ncn(CCCN3CCOCC3)c2-c2ccncc2)cc1 [SB-217780] | 6 | 0 | 0 | 0 | 1 | 0 | 0 | 14 | 0 | 0 | 4 | 0 | 0 | 0 | 10 | 32 | 24 | 0 | 1 | 46
O=C(Nc1n[nH]c2cc(-c3ccccc3F)ccc12)C1CC1 [SB-733371] | 26 | 2 | 0 | 76 | 0 | 0 | 0 | 53 | 0 | 19 | 0 | 0 | 0 | 0 | 12 | 0 | 0 | 0 | 2 | 8
Cc1cc(Nc2nc(-c3cccc(C)n3)nc3ccccc23)ccn1 [GW872411] | 13 | 0 | 15 | 13 | 25 | 0 | 0 | 0 | 0 | 0 | 0 | 0 | 0 | 0 | 0 | 0 | 1 | 0 | 4 | 0
COc1cc(Nc2ccnc3ccc(C(F)(F)F)cc23)cc(OC)c1OC [GW577382] | 0 | 6 | 0 | 0 | 14 | 16 | 24 | 48 | 0 | 14 | 0 | 0 | 13 | 17 | 54 | 19 | 0 | 0 | 0 | 0
COC(=O)c1c(-c2ccccc2)c2cc(Br)ccc2c(=O)n1Cc1ccc(NC(=O)CCC(=O)O)cc1 | 0 | 19 | 0 | 0 | 17 | 0 | 0 | 0 | 0 | 35 | 0 | 0 | 0 | 9 | 39 | 4 | 0 | 0 | 8 | 11
COc1cccc(C2=C(Nc3cccc(C(=O)O)c3)C(=O)NC2=O)c1 [SB-390770] | 37 | 7 | 0 | 4 | 0 | 12 | 8 | 56 | 0 | 0 | 15 | 23 | 15 | 0 | 48 | 19 | 0 | 0 | 26 | 6
Nc1n[nH]c2nnc(-c3ccccc3)c(-c3ccccc3)c12 [GW554060] | 0 | 0 | 0 | 0 | 0 | 19 | 0 | 0 | 14 | 24 | 0 | 13 | 20 | 0 | 12 | 34 | 55 | 10 | 27 | 8
O=C(NCc1cccs1)c1cc(C(=O)c2c(Cl)cccc2Cl)c[nH]1 [GW823670] | 2 | 0 | 0 | 5 | 26 | 0 | 0 | 0 | 0 | 0 | 0 | 18 | 0 | 9 | 0 | 1 | 0 | 0 | 0 | 29
Nc1n[nH]c2ncc(-c3ccccc3)cc12 [SB-517081] | 0 | 0 | 2 | 1 | 0 | 21 | 12 | 17 | 37 | 31 | 21 | 16 | 4 | 33 | 0 | 45 | 92.7 | 0 | 3 | 0
CCC(=O)c1c(-c2ccccc2)c2cc(Cl)ccc2c(=O)n1Cc1cc(S(C)(=O)=O)n(CC(N)=O)n1 | 24 | 2 | 0 | 4 | 0 | 0 | 0 | 0 | 0 | 0 | 0 | 0 | 0 | 8 | 0 | 0 | 0 | 0 | 0 | 0
